PubChem BioAssay (EPA / NIEHS)
Active and inactive are the calls of the source. The calls were made as follows: active = hit-call score of the fitted dose curve at least 0.9, where 1 is the maximum; inactive = score below 0.9.

Experiments:
[1] = target: Bile acid receptor (Homo sapiens) (UniProt Q96RI1); assay: ATG_IR1_CIS: Attagene CIS-FACTORIAL HepG2 Assay for human Nuclear Receptor Subfamily 1 Group H Member 4 (NR1H4), IR1 submotif (AID 2282946); settings: IR1 reporter transcription, actives raise or lower the signal
Sequence of Bile acid receptor (Homo sapiens) (Q96RI1 whole entry, looked up): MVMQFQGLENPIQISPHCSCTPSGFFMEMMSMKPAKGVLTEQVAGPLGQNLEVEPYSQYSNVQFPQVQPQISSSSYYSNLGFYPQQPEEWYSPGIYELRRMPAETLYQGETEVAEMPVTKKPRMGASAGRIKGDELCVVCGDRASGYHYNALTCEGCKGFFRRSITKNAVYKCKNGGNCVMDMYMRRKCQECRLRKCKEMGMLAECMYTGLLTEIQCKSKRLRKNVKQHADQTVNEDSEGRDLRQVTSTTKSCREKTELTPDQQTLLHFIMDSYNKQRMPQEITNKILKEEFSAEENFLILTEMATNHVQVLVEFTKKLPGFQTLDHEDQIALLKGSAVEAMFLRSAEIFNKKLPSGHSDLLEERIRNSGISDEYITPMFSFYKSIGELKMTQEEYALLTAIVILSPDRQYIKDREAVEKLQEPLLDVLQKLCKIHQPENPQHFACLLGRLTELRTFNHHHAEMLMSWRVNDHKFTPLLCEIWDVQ
How it was run: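 Fluorescence of capillary-separated, HpaI-digested RT-PCR reporter products gave IR1-element mRNA induction in HepG2 cells 24 h after dosing. Endogenous transcription factors drove the cis-regulated reporters; activity was fitted bidirectionally against DMSO.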

[2] = ATG_GRE_CIS: Attagene CIS-FACTORIAL HepG2 Assay for human Glucocorticoid Response Elements (GRE) (AID 2282947); settings: HepG2 GRE cis-reporter, Attagene multiplex mRNA; actives raise or lower the signal
How it was run: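 Fluorescence intensity of reporter-specific cDNA fragments, separated by capillary electrophoresis, provides the signal. Constructs carry cis-regulating promoters in transiently transfected HepG2 liver cells; 24 h incubation; fitting is bidirectional against DMSO.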

[3] = ATG_M_32_CIS: Attagene CIS-FACTORIAL HepG2 Assay for M32 Transcription Factor (Internal Marker) (AID 2282949); settings: HepG2 Attagene cis-factorial M32 reporter, mRNA; actives raise or lower the signal;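 also: background control marker of the multiplexed CIS panel rather than a real target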
How it was run: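 HepG2 transfectants (cis-regulated reporter transcription units) dosed 24 h. Reporter mRNA by RT-PCR plus CE, analysed as gain or loss relative to DMSO.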

[4] = ATG_M_06_CIS: Attagene CIS-FACTORIAL HepG2 Assay for M06 Transcription Factor (Internal Marker) (AID 2282950); settings: HepG2 Attagene CIS-FACTORIAL M06 internal marker reporter; actives raise or lower the signal
How it was run: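 HepG2 cells transiently transfected with cis-regulated multiple reporter transcription units were exposed to chemical for 24 h; reporter mRNA was quantified by RT-PCR, 6-FAM primer labelling, HpaI digestion and capillary electrophoresis, fitted bidirectionally against DMSO.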

[5] = target: Hypoxia-inducible factor 1-alpha (Homo sapiens) (UniProt Q16665); assay: ATG_HIF1a_CIS: Attagene CIS-FACTORIAL HepG2 Assay for human Hypoxia Inducible Factor 1 (HIF1A) (AID 2282951); settings: HepG2 Attagene cis-factorial HIF1a reporter transcription; actives raise or lower the signal
Sequence of Hypoxia-inducible factor 1-alpha (Homo sapiens) (Q16665 whole entry, looked up): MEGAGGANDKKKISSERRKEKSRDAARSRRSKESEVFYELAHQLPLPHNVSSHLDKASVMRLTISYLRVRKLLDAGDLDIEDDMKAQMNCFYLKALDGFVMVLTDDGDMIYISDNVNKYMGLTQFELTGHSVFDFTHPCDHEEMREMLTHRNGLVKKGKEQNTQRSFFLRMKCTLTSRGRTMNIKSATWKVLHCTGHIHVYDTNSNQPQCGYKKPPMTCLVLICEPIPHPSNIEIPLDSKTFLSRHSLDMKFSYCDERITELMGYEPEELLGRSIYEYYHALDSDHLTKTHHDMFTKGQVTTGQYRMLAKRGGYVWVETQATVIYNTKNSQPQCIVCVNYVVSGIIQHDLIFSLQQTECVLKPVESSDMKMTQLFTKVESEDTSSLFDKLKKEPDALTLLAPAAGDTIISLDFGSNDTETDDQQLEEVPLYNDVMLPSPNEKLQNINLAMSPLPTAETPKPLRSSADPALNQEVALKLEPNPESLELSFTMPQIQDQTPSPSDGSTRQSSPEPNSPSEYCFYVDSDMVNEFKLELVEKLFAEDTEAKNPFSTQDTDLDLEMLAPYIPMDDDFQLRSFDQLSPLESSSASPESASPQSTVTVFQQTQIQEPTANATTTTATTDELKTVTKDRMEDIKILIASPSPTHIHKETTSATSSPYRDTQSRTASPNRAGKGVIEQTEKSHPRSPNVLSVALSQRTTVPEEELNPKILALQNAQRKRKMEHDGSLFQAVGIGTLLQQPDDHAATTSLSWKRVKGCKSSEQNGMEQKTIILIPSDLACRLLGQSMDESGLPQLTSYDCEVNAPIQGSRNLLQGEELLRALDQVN
How it was run: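 In this multiplexed cell assay, HepG2 cells bearing transfected cis reporters are dosed for 24 h and reporter mRNA is read by RT-PCR plus capillary electrophoresis; signal increases and decreases are both scored against DMSO.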

[6] = target: Hepatocyte nuclear factor 6 (Homo sapiens) (UniProt Q9UBC0); assay: ATG_HNF6_CIS: Attagene CIS-FACTORIAL HepG2 Assay for human Hepatocyte Nuclear Factor 6 (HNF6) (AID 2282952); settings: HepG2 Attagene cis-factorial HNF6 reporter transcription; actives raise or lower the signal
Sequence of Hepatocyte nuclear factor 6 (Homo sapiens) (Q9UBC0 whole entry, looked up, the tested form may be a part): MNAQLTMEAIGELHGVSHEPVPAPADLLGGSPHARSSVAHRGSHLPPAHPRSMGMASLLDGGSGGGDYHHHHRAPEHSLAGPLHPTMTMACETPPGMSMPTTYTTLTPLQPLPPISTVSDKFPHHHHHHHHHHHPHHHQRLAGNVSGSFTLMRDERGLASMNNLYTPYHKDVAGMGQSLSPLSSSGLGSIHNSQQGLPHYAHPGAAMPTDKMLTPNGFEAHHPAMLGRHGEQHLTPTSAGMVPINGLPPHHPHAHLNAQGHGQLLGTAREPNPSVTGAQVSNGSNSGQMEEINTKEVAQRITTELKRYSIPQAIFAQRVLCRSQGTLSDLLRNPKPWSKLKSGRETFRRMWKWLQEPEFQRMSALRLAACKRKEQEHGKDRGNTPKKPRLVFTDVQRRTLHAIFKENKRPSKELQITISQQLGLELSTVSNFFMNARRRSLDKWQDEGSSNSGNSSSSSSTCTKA
How it was run: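 First, HepG2 cells were transfected with the multiplexed cis reporter library and dosed with chemical for 24 h. Next, RNA was reverse-transcribed, PCR-amplified and fluorescently labelled. Finally, HpaI-digested fragments were read by capillary electrophoresis.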

[7] = target: Heat shock factor protein 1 (Homo sapiens) (UniProt Q00613); assay: ATG_HSE_CIS: Attagene CIS-FACTORIAL HepG2 Assay for human Heat Shock Transcription Factor 1 (HSE) (AID 2282953); settings: HepG2 HSE cis-reporter, Attagene RNA transcription; actives raise or lower the signal
Sequence of Heat shock factor protein 1 (Homo sapiens) (Q00613 whole entry, looked up): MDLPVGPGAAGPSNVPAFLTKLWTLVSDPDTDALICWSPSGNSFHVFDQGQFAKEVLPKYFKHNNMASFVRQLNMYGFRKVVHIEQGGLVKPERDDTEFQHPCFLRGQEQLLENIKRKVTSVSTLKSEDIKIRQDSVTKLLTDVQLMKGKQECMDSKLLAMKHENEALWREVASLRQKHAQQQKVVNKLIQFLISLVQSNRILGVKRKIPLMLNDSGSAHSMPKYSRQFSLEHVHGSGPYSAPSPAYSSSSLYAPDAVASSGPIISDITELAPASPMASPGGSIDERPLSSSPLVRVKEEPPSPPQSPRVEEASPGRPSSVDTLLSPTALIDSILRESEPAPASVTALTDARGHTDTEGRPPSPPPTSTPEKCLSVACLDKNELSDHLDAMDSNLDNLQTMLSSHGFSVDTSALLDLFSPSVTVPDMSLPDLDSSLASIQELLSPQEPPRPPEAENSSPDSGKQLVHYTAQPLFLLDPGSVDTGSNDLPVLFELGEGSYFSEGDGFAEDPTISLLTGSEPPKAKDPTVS
How it was run: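 HepG2 cells transiently transfected with multiple reporter transcription units under cis-regulatory promoter control, measuring endogenous transcription factor activity. After 24 h chemical exposure, reporter mRNA quantified by RT-PCR, fluorescent labelling, HpaI digestion and capillary electrophoresis; bidirectional fit versus DMSO.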

[8] = ATG_MRE_CIS: Attagene CIS-FACTORIAL HepG2 Assay for human Metal Responsive Element (MRE) (AID 2282954); settings: HepG2 MRE cis-reporter transcription, Attagene multiplex; actives raise or lower the signal
How it was run: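 Measured here is mRNA induction from an MRE cis-element reporter in HepG2 after 24 h, quantified by fluorescence of labelled RT-PCR products on capillary electrophoresis; gain- and loss-of-signal fits use DMSO as baseline.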

[9] = ATG_ISRE_CIS: Attagene CIS-FACTORIAL HepG2 Assay for human Interferon Regulatory Factor 1 (IRF1) binding to an Interferon-Stimulated Response Element (ISRE) (AID 2282948); settings: HepG2 ISRE cis-reporter (Attagene), mRNA transcription readout; actives raise or lower the signal
How it was run: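 Signal reflects induction or loss of ISRE-linked reporter mRNA in transiently transfected HepG2 cells after a 24 h treatment, detected by fluorescent RT-PCR fragments on capillary electrophoresis and normalised to DMSO.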

[10] = ATG_PBREM_CIS: Attagene CIS-FACTORIAL HepG2 Assay for human Phenobarbital-responsive Enhancer Module (PBREM) (AID 2282955); settings: HepG2 PBREM cis-reporter, Attagene multiplexed transcription; actives raise or lower the signal
How it was run: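 After a 24 h incubation with test chemical, transfected HepG2 cells yield total RNA; reporter-specific RT-PCR products are fluorescently labelled, HpaI-digested and resolved by capillary electrophoresis against ROX size standards.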

Measured: AC50

CCCCCCCCCCCCCCCC[n+]1ccccc1
not listed: [9] | [10]
inactive: all other assays above

CCN(CCO)c1cccc(C)c1
not listed: [2]
inactive: all other assays above

COc1ccc([C@@H]2CC(=O)c3c(O)cc(O[C@@H]4O[C@H](CO[C@@H]5O[C@@H](C)[C@H](O)[C@@H](O)[C@H]5O)[C@@H](O)[C@H](O)[C@H]4O)cc3O2)cc1OC
not listed: [2]
inactive: all other assays above

CCCCCCCCc1ccc(Nc2ccc(CCCCCCCC)cc2)cc1
not listed: [9]
inactive: all other assays above

Nc1ccc(N)c(Cl)c1
active: [9] 45.7 µM | [6] 57.2 µM | [7] 8.3 µM | [10] 26.2 µM
not listed: [2]
inactive: all other assays above

c1cc(N(CC2CO2)CC2CO2)ccc1OCC1CO1 (stereo unspecified)
active: [9] 74.4 µM | [5] 39.6 µM | [7] 152 µM | [8] 31.7 µM
not listed: [2]
inactive: all other assays above

Cc1oncc1C(=O)Nc1ccc(C(F)(F)F)cc1
active: [10] 143 µM
not listed: [5] | [9]
inactive: all other assays above

C=C(C)C(=O)OCC(C)C
not listed: [2] | [10]
inactive: all other assays above

CC(=O)c1ccc[nH]1
not listed: [2] | [7] | [10]
inactive: all other assays above

O=S(=O)(O)CC(O)CCl (stereo unspecified)
not listed: [2]
inactive: all other assays above

Cc1cccc(N)n1
not listed: [2] | [10]
inactive: all other assays above

O=C1c2cccc(O)c2C(=O)c2c(O)cc(CO)cc21
active: [5] 24 µM
not listed: [9] | [10]
inactive: all other assays above

CC(=O)OCC(C)OC(C)=O (stereo unspecified)
not listed: [2] | [7] | [10]
inactive: all other assays above

O=C(O)Cc1c(Cl)ccc(Cl)c1Cl
not listed: [2]
inactive: all other assays above

CCCCC(CC)CCC(CC(C)C)OS(=O)(=O)O (stereo unspecified)
not listed: [2]
inactive: all other assays above

CCC(Cc1ccccc1)(C(=O)c1ccc(N2CCOCC2)cc1)N(C)C (stereo unspecified)
inactive: [1] | [3] | [4] | [6]
active: [9] 27.2 µM | [5] 22.9 µM | [7] 65.9 µM | [8] 52.7 µM

Nc1cccc(C(F)(F)F)c1
not listed: [2] | [10]
inactive: all other assays above

C=CC=CC=CCCCCC
active: [1] 40.4 µM
not listed: [2] | [10]
inactive: all other assays above

Cc1cc(O)c(Cl)c(C)c1Cl
not listed: [9]
inactive: all other assays above

Cc1cc(C)c(C)cc1C
not listed: [2] | [10]
inactive: all other assays above

O=C(O)CC(C(=O)O)C(CC(=O)O)C(=O)O (stereo unspecified)
not listed: [9] | [10]
inactive: all other assays above

O=CC1CC1
not listed: [2] | [10]
inactive: all other assays above

Nc1ccc(-c2ccc(F)cc2)cc1
not listed: [2]
inactive: all other assays above

O=S(=O)(O)c1ccccc1C=Cc1ccc(-c2ccc(C=Cc3ccccc3S(=O)(=O)O)cc2)cc1
not listed: [4] | [7] | [9]
inactive: all other assays above

CC(C)=CCCC(C)C=O (stereo unspecified)
not listed: [2] | [10]
inactive: all other assays above

Cc1cc(C)c(C)c(C)c1
not listed: [2] | [7]
inactive: all other assays above

O=C1CC2CC1C1CCCC21 (stereo unspecified)
not listed: [2] | [9]
inactive: all other assays above

N=c1ccn2c(n1)O[C@H]1[C@H](O)[C@@H](CO)O[C@H]12
not listed: [1] | [10]
inactive: all other assays above
